MPTP inh: mitochondrial permeability transition pore inhibitors, primary screen, biochemical, isolated mouse mitochondria, absorbance; Ca2+ swelling absorbance, 30 min; inhibition, % at 10 µM; 360,000 tested, 1.4% active; AID 602449, 2012;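 active means inhibition of 50% or more, scaled per plate between neutral and stimulator controls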;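 further: 0% = DMSO wells given calcium and 100% = 1 mM EGTA wells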
tim23-1 inh: growth inhibitors of tim23-1 mutant yeast, primary screen, luminescence, uHTS; S. cerevisiae tim23-1 growth, BacTiter-Glo luminescence, 24 h; inhibition, % at 20 µM; 330,000 tested, 1.3% active;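 active means growth inhibition of the mutant yeast at or above 50%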;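 further: temperature-sensitive mutant grown at 25 °C; plate controls were DMSO-treated mutant yeast for no effect and medium wells lacking yeast for full effect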
tim10-1 inh: growth inhibitors of tim10-1 mutant yeast, primary screen, luminescence, uHTS | S. cerevisiae tim10-1 ts strain growth, BacTiter-Glo, 24 h | inhibition, % at 20 µM | 330,000 tested, 2.2% active | AID 463190, 2010;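 active means inhibition of at least 40%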;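 further: mutant grown at 25 °C; 0% = DMSO wells with yeast and 100% = wells holding no yeast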
Mdm2 MdmX PPI: inhibitors of human Mdm2-MdmX association, primary screen, cell-based, luminescence, split luciferase, SaOS-2, uHTS | inhibition, % at 8 µM | 330,000 tested, 3% active | Protein Mdm4 (Homo sapiens) + E3 ubiquitin-protein ligase Mdm2 (Homo sapiens), … | SaOS-2 split-luciferase Mdm2/MdmX complementation | AID 485346, 2010;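 active means inhibition of at least 50% at 8 µM in the primary screen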
TIM10 inh: growth inhibitors of isogenic TIM10 control yeast, primary screen, counter-screen for tim10-1 yeast inhibitor project, luminescence, uHTS | S. cerevisiae TIM10 strain growth, BacTiter-Glo luminescence, 24 h | AID 463195, 2010 | inhibition, % at 10 µM | 330,000 tested, 1.4% active;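 active means inhibition of 40% or more at the single tested concentration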;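 further: wild-type TIM10 isogenic control strain grown at permissive 25 °C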
Rh123 counter: fluorescence retest of MPTP screen hits in isolated mitochondria, single concentration; shares compounds with MPTP inh; membrane potential, Rhodamine 123 fluorescence; inhibition, % at 10 µM; 5,000 tested, 78% active; in the data active means inhibition above about 22%;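 further: 0% = DMSO vehicle and 100% = positive control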
MPTP abs DR: mitochondrial permeability transition pore inhibitors, dose response, biochemical, absorbance, uHTS hits; shares compounds with MPTP inh; isolated mitochondria swelling; IC50, µM; 780 tested, 58% active; AID 651561, 2012; in the data active means IC50 below about 20 µM
MPTP counter DR: fluorescent counter-screen in isolated mitochondria, dose response, counter-screen for MPTP inhibitor project, biochemical, fluorescence, uHTS hits; shares compounds with MPTP inh; isolated mitochondria counterscreen, fluorescence read-out; IC50, µM; 780 tested, 49% active; in the data active means IC50 below about 80 µM
Numbers without * were called inactive; i = inactive; . = no result given. Most compounds without a hit are left out; they make up all but 6.3% or so of the library.

SMILES	MPTP inh	tim23-1 inh	tim10-1 inh	Mdm2 MdmX PPI	TIM10 inh	Rh123 counter	others
Nc1ccc(C#Cc2ccc3c(=O)c4ccccc4oc3c2)cc1	1.0	10.0	21.3	-18.8	9.3	.
O=C(c1ccc(CSc2nc3ccncc3[nH]2)cc1)N1CCN(c2cccc(Cl)c2)CC1	89.9*	5.0	-7.7	39.4	-14.8	102.8*
COC(=O)c1ccc(NC(=O)Nc2ccccc2F)cc1	54.4*	12.1	-22.8	-182.3	-7.2	83.9*
Cc1ccc(C)c(OCC(=O)Nc2nc3ccc([N+](=O)[O-])cc3s2)c1C	76.0*	-18.8	15.3	23.8	-6.0	56.4*
CCCCn1c(N)c(N(CCOC)C(=O)CCS(=O)(=O)c2ccc(C)cc2)c(=O)[nH]c1=O	-1.2	.	.	.	.	.
CCOC(=O)C1(C)CCCN(C(=O)c2cccc(C(F)(F)F)c2)C1 (configuration not stated)	-0.3	.	.	.	.	.
CCCc1cc(=O)oc2cc(C)cc(OC(=O)c3ccco3)c12	83.9*	11.0	-8.5	10.9	-4.2	88.4*
NS(=O)(=O)c1ccc(CCNCc2cc(Br)ccc2OCc2ccccc2)cc1	65.9*	10.8	16.1	8.5	-5.6	52.2*
O=C(O)CSc1c(Cl)c(=O)oc2ccc(Cl)cc12	-0.3	.	.	.	.	.
COc1ccc(S(=O)(=O)O/N=C2\CCSc3ccc(C)cc32)cc1	59.0*	33.4	35.8	2.7	23.1	37.1*
OCC1CCN(Cc2cn(Cc3ccccc3)nc2-c2cc3ccccc3o2)CC1	52.1*	7.3	14.9	42.2	11.5	-19.6	MPTP abs DR=18*;MPTP counter DR=>80
Fc1ccc(/C=C\c2nccc3c2[nH]c2ccccc23)cc1	87.2*	25.8	32.1	39.5	24.9	80.5*
CC(=O)Nc1ccc2nc(-c3cccn3C)[nH]c2c1	-0.7	-4.8	-3.8	-6.7	9.4	.
O=C(NC(=S)Nc1ccccc1O)c1ccc(-c2ccc(Cl)cc2)o1	4.9	0.3	13.6	27.2	-5.1	.
COC(=O)c1ccc(N/N=C/c2cc([N+](=O)[O-])cc(OC)c2O)cc1	1.3	16.8	-34.7	19.2	-48.7	.
COC(=O)c1ccc(NC(=O)Nc2ccc(F)cc2)cc1	63.5*	-39.4	-45.3	-32.1	-20.7	96.5*
CNC(=S)N1CCC(C(=O)c2ccc(Cl)cc2)CC1	-0.6	.	.	.	.	.
Cc1ccc(NC(=S)NCc2ccc(Cl)cc2)c(OC(F)F)c1	62.5*	31.8	23.9	11.1	22.3	97.4*
Cc1ccc2[nH]c3c(NCc4ccco4)ncnc3c2c1	59.9*	2.3	-2.6	-50.5	-8.9	84.7*
COc1ccc2nc(N3CCCCC3)c(/C=C3\SC(=S)NC3=O)cc2c1	76.1*	28.4	22.4	6.9	22.0	43.6*
O=C(Nc1cccc(Cl)c1)Nc1ccc2c(c1)OCO2	99.5*	-11.6	-19.4	-70.8	-5.5	84.6*
S=C1NCC(c2ccccc2)S1 (configuration not stated)	-2.0	.	.	.	.	.
Cc1cc(=O)oc2cc(O)cc(O)c12	0.2	.	.	.	.	.
FC(F)(F)c1cnc(N2CCN(C(=S)NCc3ccccc3)CC2)c(Cl)c1	54.0*	29.2	31.6	11.1	2.7	51.1*
Cc1ccc(-c2csc(C(O)c3cccc(Cl)c3)n2)cc1C (configuration not stated)	2.6	.	.	.	.	.
SMILES	MPTP inh	tim23-1 inh	tim10-1 inh	Mdm2 MdmX PPI	TIM10 inh	Rh123 counter	others
O=C(CN1C(=O)C(c2ccc(F)cc2)=NC12CCCC2)Nc1ccc(F)cc1	60.5*	1.5	10.2	14.4	4.2	52.9*
CCCCNC(=O)/C(C#N)=C/c1ccc(C(=O)OC)cc1	-0.6	6.7	20.8	8.5	10.4	.
O=C1NC(=S)S/C1=C\c1cccc([N+](=O)[O-])c1	82.3*	.	.	.	.	95.5*
Cc1cc(Nc2cccc(Br)c2)c2ccccc2n1	83.3*	3.3	5.8	15.7	15.9	74.5*
CCOC(=O)c1cccc(NC(=O)CSc2nc3cccnc3n2C)c1	73.2*	-13.1	-8.1	17.8	14.1	28.8*
O=C1c2ccccc2C(=O)c2[nH]cnc21	0.3	.	.	.	.	.
CC(c1ccccc1)c1nnc(NC(=O)Nc2ccccc2F)s1 (configuration not stated)	-0.8	37.0	31.4	-34.6	22.8	.
O=C(Nc1cccc(Cl)c1)c1csc([C@@H]2O[C@H](CO)[C@H](O)[C@H](O)[C@H]2O)n1	-1.9	.	.	.	.	.
COC(=O)c1cc(C(=O)Nc2nc3ccccc3[nH]2)cc([N+](=O)[O-])c1	-0.7	-7.7	-21.3	-6.5	-8.1	.
CCOC(=O)c1sc(NC(=O)c2ccncc2)c(C#N)c1C	96.8*	17.2	12.7	10.1	3.6	86.6*
CCn1c(O)c(N=NC(=O)CNc2cccc(C)c2)c2ccccc21	2.2	-31.9	4.3	39.5	11.1	.
CCC(=O)N1CCCC1(C)C(=O)NCc1ccc(SC)cc1 (configuration not stated)	-0.3	.	.	.	.	.
COc1ccc(NC(=O)COc2ccc(/C=C/c3cc[n+](C)cc3)cc2OC)cc1	-0.2	-21.0	0.2	-9.1	-9.8	.
CCOC(=O)c1sc(NC(=O)Nc2ccccc2Cl)cc1C	72.3*	21.1	1.9	-51.2	-8.4	60.0*
CC(C)Cc1csc(NC(=O)c2ccc(F)cc2)c1C(=O)O	53.1*	13.4	-5.7	7.3	6.6	71.4*
N#CCCN(C(=O)Nc1ccc(Cl)c(Cl)c1)c1ccccc1	97.0*	19.6	25.5	11.2	17.9	92.9*
CCCCCCCCN1C(=O)[C@H](CC(=O)NCc2cccc3ccccc23)C[C@@]2(C(=O)OCC)CCC=C12	-1.1	.	.	.	.	.
Cc1cc(Nc2ccc(Cl)cc2)nc(-c2ccccc2O)n1	12.2	24.1	25.3	-1.9	14.4	.
COc1cc(CNc2ncnc3c2[nH]c2ccc(C)cc23)cc(OC)c1	86.0*	7.8	13.0	31.3	5.6	83.2*
N#Cc1cccc(NC(=O)COC(=O)c2cc(S(=O)(=O)Nc3ccccc3Cl)ccc2O)c1	57.9*	18.5	11.7	-2.1	0.2	85.9*
O=C(COC(=O)c1cc(S(=O)(=O)Nc2ccccc2Cl)ccc1O)Nc1nc2ccccc2s1	90.4*	.	.	.	.	77.7*
CC(C)(C)c1csc(NC(=O)c2ccncc2)n1	4.9	17.6	0.8	24.2	-16.2	.
COc1ccc(Nc2sc(C(=O)c3ccc(Cl)cc3)c(N)c2C(=O)Nc2ccccc2OC)cc1	67.8*	31.9	30.1	10.9	34.2	75.4*

Assay outcomes deposited in PubChem by Sanford-Burnham Center for Chemical Genomics.
